Measurements reported in PubChem BioAssay (EPA / NIEHS).
Results filed as inconclusive are left out. Where a structure was tested more than once in an assay, its records may differ in their call. The source made the active and inactive calls. Rule for the calls, unless noted: active = hit-call score of the fitted dose curve at least 0.9, where 1 is the maximum; inactive = score below 0.9.

What was measured:
[1] = ATG_PXRE_CIS: Attagene CIS-FACTORIAL HepG2 Assay for human Pregnane X Receptor Element (PXRE) (AID 2282957); details: HepG2 Attagene CIS-FACTORIAL PXRE reporter, mRNA; actives raise or lower the signal
In short: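 Read-out: fluorescence of reporter-specific RT-PCR products resolved by capillary electrophoresis, fitted bidirectionally relative to DMSO. Human HepG2 liver cells carried transfected cis-promoter reporter units and were exposed to chemicals for 24 h.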

[2] = ATG_PPRE_CIS: Attagene CIS-FACTORIAL HepG2 Assay for human Peroxisome Proliferator-activated Response Element (PPRE) (AID 2282958); details: HepG2 PPRE cis-element reporter, Attagene transcription factor profiling; actives raise or lower the signal
In short: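 Cells are first transfected transiently with the multiplexed reporter library, then dosed for 24 h. Total RNA is reverse-transcribed, amplified, fluorescently end-labeled and HpaI-cut before capillary electrophoresis; activity is fitted bidirectionally against DMSO controls.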

[3] = ATG_RORE_CIS: Attagene CIS-FACTORIAL HepG2 Assay for human RAR-related Orphan Receptor Element (RORE) (AID 2282959); details: HepG2 Attagene cis-factorial RORE reporter, mRNA; actives raise or lower the signal
In short: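 Cells were HepG2 carrying transfected cis-regulated reporter constructs, dosed for 24 hours. Total RNA was reverse-transcribed and reporter cDNA amplified, fluorescently labeled and sized by capillary electrophoresis. Activity was fitted bidirectionally relative to DMSO.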

[4] = ATG_Sox_CIS: Attagene CIS-FACTORIAL HepG2 Assay for human SRY-box transcription factor (SOX) (AID 2282960); details: HepG2 Attagene cis-factorial SOX reporter, mRNA; actives raise or lower the signal
In short: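 Transient MRTU transfection of HepG2; 24 h compound incubation; TriZol RNA, oligo(dT) RT, PCR, 6-FAM primer extension, HpaI cut, CE. Bidirectional fit, DMSO = baseline.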

[5] = target: Transcription factor Sp1 (Homo sapiens) (UniProt P08047); experiment: ATG_Sp1_CIS: Attagene CIS-FACTORIAL HepG2 Assay for human Specificity Protein 1 (Sp1) (AID 2282961); details: HepG2 Sp1 cis-reporter transcription, actives raise or lower the signal
Transcription factor Sp1 (Homo sapiens), sequence (P08047 whole entry, looked up): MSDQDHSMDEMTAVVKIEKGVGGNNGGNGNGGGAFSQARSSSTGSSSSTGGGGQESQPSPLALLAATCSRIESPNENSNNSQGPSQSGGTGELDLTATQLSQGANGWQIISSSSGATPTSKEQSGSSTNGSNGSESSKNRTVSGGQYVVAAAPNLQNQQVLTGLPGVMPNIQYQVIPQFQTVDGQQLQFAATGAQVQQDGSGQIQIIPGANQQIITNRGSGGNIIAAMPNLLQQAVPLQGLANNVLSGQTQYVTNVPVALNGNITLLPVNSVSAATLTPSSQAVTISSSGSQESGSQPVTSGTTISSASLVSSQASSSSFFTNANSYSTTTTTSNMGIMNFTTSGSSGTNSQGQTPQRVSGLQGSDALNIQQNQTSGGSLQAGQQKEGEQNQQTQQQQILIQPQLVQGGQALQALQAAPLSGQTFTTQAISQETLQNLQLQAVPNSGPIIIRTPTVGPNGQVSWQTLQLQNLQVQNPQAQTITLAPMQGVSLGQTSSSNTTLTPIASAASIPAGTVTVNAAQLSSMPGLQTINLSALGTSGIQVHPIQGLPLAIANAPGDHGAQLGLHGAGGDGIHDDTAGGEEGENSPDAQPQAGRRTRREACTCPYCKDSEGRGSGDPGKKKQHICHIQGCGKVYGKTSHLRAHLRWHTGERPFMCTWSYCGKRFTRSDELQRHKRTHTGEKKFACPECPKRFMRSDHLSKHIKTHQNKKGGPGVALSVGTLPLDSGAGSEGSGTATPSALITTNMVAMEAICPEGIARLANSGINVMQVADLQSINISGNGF
In short: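 Endogenous Sp1 activity was gauged in human liver HepG2 cells bearing transfected reporter units under a cis-regulating promoter. After 24 h dosing, reporter mRNA was quantified by RT-PCR with capillary electrophoresis, and activity fitted bidirectionally versus DMSO.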

[6] = ATG_SREBP_CIS: Attagene CIS-FACTORIAL HepG2 Assay for human Sterol Regulatory Element Binding (SREBP) (AID 2282962); details: HepG2 Attagene cis-factorial SREBP reporter, mRNA; actives raise or lower the signal
In short: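 In this cis-format assay, HepG2 liver cells express reporters controlled by promoter elements responsive to native transcription factors. Exposure lasts 24 h; reporter mRNA fluorescence from capillary electrophoresis gives the signal, fitted bidirectionally against DMSO.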

[7] = target: Signal transducer and activator of transcription 3 (Homo sapiens) (UniProt P40763); experiment: ATG_STAT3_CIS: Attagene CIS-FACTORIAL HepG2 Assay for human Signal Transducer and Activator of Transcription 3 (STAT3) (AID 2282963); details: HepG2, Attagene cis-factorial STAT3 reporter transcription; actives raise or lower the signal
Signal transducer and activator of transcription 3 (Homo sapiens), sequence (P40763 whole entry, looked up): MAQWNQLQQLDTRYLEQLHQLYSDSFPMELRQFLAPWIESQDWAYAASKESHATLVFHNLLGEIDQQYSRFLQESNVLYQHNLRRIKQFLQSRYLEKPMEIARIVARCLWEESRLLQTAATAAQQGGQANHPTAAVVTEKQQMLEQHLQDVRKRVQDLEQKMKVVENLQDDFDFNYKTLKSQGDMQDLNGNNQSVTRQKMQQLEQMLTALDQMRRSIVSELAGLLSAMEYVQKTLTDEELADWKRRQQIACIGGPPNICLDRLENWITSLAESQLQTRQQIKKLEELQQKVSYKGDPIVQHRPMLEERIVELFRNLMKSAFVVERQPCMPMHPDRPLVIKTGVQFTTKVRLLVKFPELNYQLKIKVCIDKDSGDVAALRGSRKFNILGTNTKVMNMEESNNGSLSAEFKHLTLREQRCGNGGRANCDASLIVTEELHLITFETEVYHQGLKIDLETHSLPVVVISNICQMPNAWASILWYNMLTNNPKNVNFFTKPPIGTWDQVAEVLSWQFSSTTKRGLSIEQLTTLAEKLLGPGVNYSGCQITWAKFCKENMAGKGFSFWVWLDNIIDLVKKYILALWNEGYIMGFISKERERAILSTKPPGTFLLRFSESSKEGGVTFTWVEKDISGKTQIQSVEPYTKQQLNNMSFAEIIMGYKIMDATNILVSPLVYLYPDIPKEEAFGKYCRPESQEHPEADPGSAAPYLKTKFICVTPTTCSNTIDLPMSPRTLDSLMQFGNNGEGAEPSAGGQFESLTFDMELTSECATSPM
In short: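 Cis-factorial format: endogenous transcription factors in HepG2 drive transfected reporter units. After 24 h treatment, reporter RNA was reverse-transcribed, amplified, FAM-labelled and HpaI-digested before CE analysis; activity scored in both directions against DMSO.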

[8] = ATG_TCF_b_cat_CIS: Attagene CIS-FACTORIAL HepG2 Assay for human T-Cell-Factor with beta-catenin (TCF/b-cat) (AID 2282965); details: HepG2 TCF/beta-catenin cis-reporter transcription, actives raise or lower the signal
In short: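 Measured: reporter mRNA in HepG2 transiently transfected with cis-promoter reporter units, 24 h after chemical addition. Fitting was bidirectional, DMSO as negative control.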

[9] = ATG_TAL_CIS: Attagene CIS-FACTORIAL HepG2 Assay for human TAL Basal Promoter (AID 2282966); details: HepG2 Attagene cis-factorial TAL promoter reporter; actives raise or lower the signal;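 note: background control endpoint measuring basal TAL promoter reporter mRNA not a specific factor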
In short: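 HepG2, transient MRTU transfection, 24 h compound exposure; RNA → oligo(dT) RT → PCR → 6-FAM primer extension → HpaI digest → CE fluorescence. Bidirectional curve fit vs DMSO. Background-control readout.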

[10] = ATG_TGFb_CIS: Attagene CIS-FACTORIAL HepG2 Assay for human Transforming Growth Factor (TGF) (AID 2282967); details: HepG2 Attagene CIS TGFb reporter, mRNA transcription; actives raise or lower the signal
In short: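 HepG2 cells transiently transfected with cis-promoter-driven multiplexed reporter units; 24 h compound exposure. Reporter mRNA measured by RT-PCR, 6-FAM labeling, HpaI digestion and capillary electrophoresis; bidirectional fit versus DMSO baseline.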

[11] = target: Nuclear receptor subfamily 1 group I member 3 (Homo sapiens) (UniProt Q14994); experiment: ATG_CAR_TRANS: Attagene TRANS-FACTORIAL HepG2 Assay for human Constitutive Androstane Receptor (CAR) (AID 2282969; active = hit-call score of the fitted dose curve at least 0.9, where 1 is the maximum;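 note: activators raise reporter mRNA above DMSO so AC50 marks induction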); details: HepG2 Attagene TRANS-FACTORIAL CAR reporter
Nuclear receptor subfamily 1 group I member 3 (Homo sapiens), sequence (Q14994 whole entry, looked up, the tested form may be a part): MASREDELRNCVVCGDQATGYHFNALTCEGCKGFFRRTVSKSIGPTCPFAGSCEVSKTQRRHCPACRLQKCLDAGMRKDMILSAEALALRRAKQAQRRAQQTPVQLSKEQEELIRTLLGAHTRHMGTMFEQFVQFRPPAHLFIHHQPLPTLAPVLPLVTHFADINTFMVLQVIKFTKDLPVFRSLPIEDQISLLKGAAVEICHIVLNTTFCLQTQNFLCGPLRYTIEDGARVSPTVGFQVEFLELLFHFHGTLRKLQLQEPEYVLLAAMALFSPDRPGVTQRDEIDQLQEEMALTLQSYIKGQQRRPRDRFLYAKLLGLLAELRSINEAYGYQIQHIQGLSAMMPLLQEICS
In short: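 Signal is reporter mRNA induction relative to DMSO, measured 24 h after dosing by RT-PCR with fluorescent primer extension and capillary electrophoresis. Human HepG2 liver cells carried transiently transfected chimeric NR-Gal4/GAL4-UAS reporter constructs.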

[12] = target: Estrogen receptor (Homo sapiens) (UniProt P03372); experiment: ATG_ERa_TRANS: Attagene TRANS-FACTORIAL HepG2 Assay for human Estrogen Receptor alpha (ERa) (AID 2282970; active = hit-call score of the fitted dose curve at least 0.9, where 1 is the maximum); details: HepG2 Attagene TRANS ERa GAL4 reporter, mRNA
Estrogen receptor (Homo sapiens), sequence (P03372 whole entry, looked up, the tested form may be a part): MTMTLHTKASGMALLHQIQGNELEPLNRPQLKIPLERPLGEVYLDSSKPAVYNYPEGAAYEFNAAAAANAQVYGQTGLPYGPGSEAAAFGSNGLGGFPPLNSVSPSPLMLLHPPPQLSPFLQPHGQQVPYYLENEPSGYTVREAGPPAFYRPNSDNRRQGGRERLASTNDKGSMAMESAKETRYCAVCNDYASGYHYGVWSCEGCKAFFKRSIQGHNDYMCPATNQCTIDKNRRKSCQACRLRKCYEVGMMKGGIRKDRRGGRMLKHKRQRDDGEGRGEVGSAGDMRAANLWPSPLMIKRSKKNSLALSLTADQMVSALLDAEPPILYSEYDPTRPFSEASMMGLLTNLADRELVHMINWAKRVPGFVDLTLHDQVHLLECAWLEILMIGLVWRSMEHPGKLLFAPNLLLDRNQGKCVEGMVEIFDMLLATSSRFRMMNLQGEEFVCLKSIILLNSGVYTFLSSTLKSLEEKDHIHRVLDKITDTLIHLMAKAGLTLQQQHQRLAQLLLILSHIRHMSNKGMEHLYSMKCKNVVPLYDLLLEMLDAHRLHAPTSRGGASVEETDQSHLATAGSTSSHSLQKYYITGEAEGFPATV
In short: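 Reporter mRNA induction after 24 hours, detected by fluorescent RT-PCR and capillary electrophoresis, gives the read-out. Cells are HepG2 transiently transfected with GAL4-UAS reporter transcription units responding to chimeric NR-Gal4. Activity is taken as gain of signal over DMSO baseline.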

[13] = target: X-box-binding protein 1 (Homo sapiens) (UniProt P17861); experiment: ATG_Xbp1_CIS: Attagene CIS-FACTORIAL HepG2 Assay for human X-box Binding Protein 1 (XBP1) (AID 2282972); details: HepG2 XBP1 cis-element reporter, Attagene multiplex; actives raise or lower the signal
X-box-binding protein 1 (Homo sapiens), sequence (P17861 whole entry, looked up): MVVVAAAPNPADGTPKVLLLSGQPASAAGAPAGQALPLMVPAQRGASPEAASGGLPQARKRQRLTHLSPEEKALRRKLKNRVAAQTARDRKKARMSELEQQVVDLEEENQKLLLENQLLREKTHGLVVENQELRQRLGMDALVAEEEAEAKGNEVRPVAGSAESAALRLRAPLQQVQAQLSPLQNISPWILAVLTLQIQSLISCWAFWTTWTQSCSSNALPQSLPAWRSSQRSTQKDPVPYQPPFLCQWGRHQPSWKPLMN
In short: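 Changes in reporter transcript abundance, read by RT-PCR and capillary electrophoresis, reflect endogenous transcription factor activity. Transfected HepG2 cells received compound for 24 hours; DMSO defined baseline for bidirectional analysis.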

[14] = ATG_GAL4_TRANS: Attagene TRANS-FACTORIAL HepG2 Assay for GAL4 (Internal Marker) (AID 2282976; active = hit-call score of the fitted dose curve at least 0.9, where 1 is the maximum); details: HepG2 Attagene TRANS GAL4 internal marker reporter
In short: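 RT-PCR/capillary electrophoresis readout of reporter mRNA. HepG2, transient MRTU transfection (GAL4-UAS reporters), 24 h compound exposure. Background-control endpoint, positive direction vs DMSO baseline.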

[15] = ATG_TA_CIS: Attagene CIS-FACTORIAL HepG2 Assay for human TA Basal Promoter (AID 2282964); details: HepG2 Attagene CIS-factorial TA basal promoter reporter; actives raise or lower the signal
In short: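 HepG2 cells transiently transfected with multiplexed cis-promoter reporter units, dosed 24 h. Reporter mRNA measured by RT-PCR, 6-FAM labelling, HpaI digestion and capillary electrophoresis; bidirectional fit versus DMSO baseline, serving as background control.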

[16] = ATG_VDRE_CIS: Attagene CIS-FACTORIAL HepG2 Assay for human Vitamin D Receptor Element (VDRE) (AID 2282968); details: HepG2 VDRE cis-reporter transcription, actives raise or lower the signal
In short: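 Measures endogenous factor activity through cis-element-driven reporter transcripts in transiently transfected HepG2. Cells are treated 24 h; reporter mRNA is quantified by RT-PCR and capillary electrophoresis; fitting is bidirectional.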

[17] = target: Glucocorticoid receptor (Homo sapiens) (UniProt P04150); experiment: ATG_GR_TRANS: Attagene TRANS-FACTORIAL HepG2 Assay for human Glucocorticoid Receptor (GR) (AID 2282978; active = hit-call score of the fitted dose curve at least 0.9, where 1 is the maximum;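 note: activators score as hits since higher reporter transcript over DMSO is fitted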); details: HepG2 Attagene TRANS GR reporter, mRNA transcription
Glucocorticoid receptor (Homo sapiens), sequence (P04150 whole entry, looked up, the tested form may be a part): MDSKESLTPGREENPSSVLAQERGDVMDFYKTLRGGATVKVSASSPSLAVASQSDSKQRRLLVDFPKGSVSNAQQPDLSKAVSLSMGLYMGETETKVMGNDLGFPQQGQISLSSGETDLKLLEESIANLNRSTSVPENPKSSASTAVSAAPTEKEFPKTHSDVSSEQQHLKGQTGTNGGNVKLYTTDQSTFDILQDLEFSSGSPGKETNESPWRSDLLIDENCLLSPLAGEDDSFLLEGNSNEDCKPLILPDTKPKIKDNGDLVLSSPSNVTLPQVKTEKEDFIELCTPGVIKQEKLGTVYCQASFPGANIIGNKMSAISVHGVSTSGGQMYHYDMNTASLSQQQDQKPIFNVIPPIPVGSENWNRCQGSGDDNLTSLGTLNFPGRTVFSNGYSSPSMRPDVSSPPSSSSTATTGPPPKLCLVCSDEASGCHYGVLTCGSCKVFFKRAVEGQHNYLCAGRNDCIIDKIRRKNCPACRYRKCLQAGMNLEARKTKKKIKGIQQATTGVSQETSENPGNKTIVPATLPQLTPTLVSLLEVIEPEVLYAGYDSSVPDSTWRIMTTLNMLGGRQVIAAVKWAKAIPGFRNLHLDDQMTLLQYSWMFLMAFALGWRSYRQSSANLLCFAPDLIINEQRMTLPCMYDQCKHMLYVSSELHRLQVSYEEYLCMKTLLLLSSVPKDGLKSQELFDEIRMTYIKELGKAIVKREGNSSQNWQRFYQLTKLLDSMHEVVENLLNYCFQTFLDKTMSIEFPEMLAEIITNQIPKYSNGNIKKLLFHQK
In short: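 In this trans-factorial format, exogenous NR-GAL4 chimeric proteins in transfected HepG2 cells regulate GAL4-UAS reporter transcription. After 24 h treatment, reporter mRNA induction relative to DMSO is read by RT-PCR and capillary electrophoresis.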

[18] = target: Steroid hormone receptor ERR1 (Homo sapiens) (UniProt P11474); experiment: ATG_ERRa_TRANS: Attagene TRANS-FACTORIAL HepG2 Assay for human Estrogen-Related Receptor alpha (ERRa) (AID 2282971; active = hit-call score of the fitted dose curve at least 0.9, where 1 is the maximum); details: HepG2 Attagene TRANS reporter, ERRa transactivation
Steroid hormone receptor ERR1 (Homo sapiens), sequence (P11474 whole entry, looked up, the tested form may be a part): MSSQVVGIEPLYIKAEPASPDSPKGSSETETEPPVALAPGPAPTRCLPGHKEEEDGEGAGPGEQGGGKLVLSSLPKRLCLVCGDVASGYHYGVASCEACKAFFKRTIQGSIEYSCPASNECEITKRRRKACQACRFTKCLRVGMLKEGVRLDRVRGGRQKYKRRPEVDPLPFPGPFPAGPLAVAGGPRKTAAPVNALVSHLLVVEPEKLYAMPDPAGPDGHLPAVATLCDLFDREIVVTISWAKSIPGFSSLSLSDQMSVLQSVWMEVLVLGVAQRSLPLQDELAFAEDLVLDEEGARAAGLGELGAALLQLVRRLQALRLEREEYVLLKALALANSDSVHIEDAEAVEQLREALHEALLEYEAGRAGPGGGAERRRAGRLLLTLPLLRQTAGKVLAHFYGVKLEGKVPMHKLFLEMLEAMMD
In short: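 Transfected HepG2, 24 h dosing, ERRa-Gal4 chimera driving GAL4-UAS reporter. Readout: reporter mRNA via RT-PCR plus capillary electrophoresis (fluorescence). Positive direction vs DMSO control.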

[19] = target: Estrogen-related receptor gamma (Homo sapiens) (UniProt P62508); experiment: ATG_ERRg_TRANS: Attagene TRANS-FACTORIAL HepG2 Assay for human Estrogen-Related Receptor gamma (ERRg) (AID 2282977; active = hit-call score of the fitted dose curve at least 0.9, where 1 is the maximum;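 note: hits increase reporter signal over DMSO so potencies reflect activators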); details: HepG2 Attagene TRANS reporter, ERRg transactivation
Estrogen-related receptor gamma (Homo sapiens), sequence (P62508 whole entry, looked up, the tested form may be a part): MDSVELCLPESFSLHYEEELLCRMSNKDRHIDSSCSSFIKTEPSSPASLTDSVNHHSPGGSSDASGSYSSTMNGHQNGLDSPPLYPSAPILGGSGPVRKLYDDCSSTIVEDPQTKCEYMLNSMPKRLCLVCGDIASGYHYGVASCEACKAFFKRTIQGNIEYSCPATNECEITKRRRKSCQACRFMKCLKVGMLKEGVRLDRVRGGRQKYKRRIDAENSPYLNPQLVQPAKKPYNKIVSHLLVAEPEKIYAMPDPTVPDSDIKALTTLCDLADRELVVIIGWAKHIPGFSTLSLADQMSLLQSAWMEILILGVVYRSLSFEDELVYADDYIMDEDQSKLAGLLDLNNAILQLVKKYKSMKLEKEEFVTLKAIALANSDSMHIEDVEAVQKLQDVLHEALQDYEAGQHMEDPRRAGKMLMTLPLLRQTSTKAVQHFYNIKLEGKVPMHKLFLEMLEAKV
In short: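 Readout: fluorescent reporter-mRNA fragments resolved by capillary electrophoresis after RT-PCR and HpaI cut. Cells: transiently transfected HepG2 carrying GAL4-UAS reporters driven by exogenous NR-Gal4 chimeras, dosed 24 h. Activity fitted upward relative to DMSO baseline.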

[20] = ATG_M_19_TRANS: Attagene TRANS-FACTORIAL HepG2 Assay for M19 Transcription Factor (Internal Marker) (AID 2282974; active = hit-call score of the fitted dose curve at least 0.9, where 1 is the maximum); details: HepG2 Attagene TRANS-FACTORIAL M19 internal marker reporter
In short: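 Cells: human HepG2, transiently transfected with multiplexed reporter transcription units. Exposure: 24 h. Detection: RT-PCR of reporter mRNA with capillary electrophoresis. Analysis: gain-of-signal vs DMSO.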

Measured: AC50

O=C(F)C(F)(F)C(F)(F)C(F)(F)C(=O)F
not listed: [15] | [16] | [17] | [18] | [19] | [20]
inactive: all other assays above

C[C@]12CC[C@@H]3c4ccc(O)cc4CC[C@H]3[C@@H]1C[C@@H](O)[C@@H]2O
active: [16] 27.1 µM
inactive: [1] | [2] | [3] | [4] | [5] | [6] | [7] | [15] | [9] | [10] | [16] | [13] | [14] | [17]

CCCCCCCCCCCCCC[n+]1ccccc1
active: [1] 11.1 µM | [6] 2.7 µM | [19] 189 µM
not listed: [11] | [12] | [14] | [15] | [16] | [20]
inactive: all other assays above

CC(=O)CC(C)C
not listed: [8] | [12] | [17] | [19]
inactive: all other assays above

C=CC(=O)OCCN(CC)CC
active: [1] 66.9 µM | [6] 61.8 µM | [16] 62.9 µM | [13] 29 µM
not listed: [8] | [12] | [17] | [18] | [19] | [20]
inactive: all other assays above

C=CCOCC(CO)(CO)CO
active: [1] 25.3 µM
not listed: [8] | [14] | [15] | [18] | [19] | [20]
inactive: all other assays above

FC(F)(F)C(F)(F)C(F)(F)Br
not listed: [11] | [15] | [17] | [18] | [19]
inactive: all other assays above

FCOC(C(F)(F)F)C(F)(F)F
not listed: [11] | [12] | [15] | [18] | [19]
inactive: all other assays above

O=C(C=C(O)C(F)(F)F)C(F)(F)F
active: [1] 99 µM
not listed: [8] | [11] | [19]
inactive: all other assays above

Oc1c(Cl)ccc(Cl)c1Cl
active: [1] 49.8 µM | [2] 40.4 µM
not listed: [11] | [12] | [14] | [17] | [18] | [19] | [20]
inactive: all other assays above

COc1cccc(O)c1
not listed: [8] | [12] | [16] | [17] | [18] | [19]
inactive: all other assays above

COC(=O)C(F)(F)C(F)(F)C(F)(F)C(F)(F)C(F)(F)F
not listed: [11] | [12] | [14] | [17] | [19] | [20]
inactive: all other assays above

C=CC(F)(F)C(F)(F)C(F)(F)C(F)(F)F
not listed: [12] | [15] | [17] | [18] | [19] | [20]
inactive: all other assays above

C=Cc1ccc(O)c(OC)c1
active: [1] 26.6 µM | [2] 13 µM | [16] 44.7 µM
not listed: [8] | [17] | [18] | [19]
inactive: all other assays above

O=C1OC(=O)C(F)(F)C1(F)F
not listed: [11] | [12] | [19] | [20]
inactive: all other assays above

CC(C)(c1ccc(Oc2ccc(N)cc2)cc1)c1ccc(Oc2ccc(N)cc2)cc1
active: [1] 2.01 µM | [16] 3.6 µM
not listed: [11] | [15] | [17] | [18] | [19]
inactive: all other assays above

CC(=O)Nc1ccc(O)cc1
not listed: [11] | [12] | [14] | [16] | [17] | [18] | [19] | [20]
inactive: all other assays above
